In the library only some 7% were active in any assay of this set; here they are far more common.
ATXN viability: cell viability loss in ATXN counter-screen. S2 cells (HEK-293 line with an ATXN2-luciferase reporter) viability, CellTiter-Fluor protease fluorescence, 24 h. Potency, µM (highest dose often 56.7 µM), usual class: cytotoxic. 0.49% of 400,000 active; further: potency means the concentration at half of the fitted maximal effect; nearly all actives have a fitted effect of over 40% in size
DRD3 agonist: D3 dopamine receptor (human) agonism; P35462; D3R DiscoveRx beta-arrestin cells, luminescence, 90 min; max activation, %; 0.58% of 410,000 active; in the data active means max activation above about 30%; further: 0% is about no effect
Target sequence (P35462 whole entry, looked up): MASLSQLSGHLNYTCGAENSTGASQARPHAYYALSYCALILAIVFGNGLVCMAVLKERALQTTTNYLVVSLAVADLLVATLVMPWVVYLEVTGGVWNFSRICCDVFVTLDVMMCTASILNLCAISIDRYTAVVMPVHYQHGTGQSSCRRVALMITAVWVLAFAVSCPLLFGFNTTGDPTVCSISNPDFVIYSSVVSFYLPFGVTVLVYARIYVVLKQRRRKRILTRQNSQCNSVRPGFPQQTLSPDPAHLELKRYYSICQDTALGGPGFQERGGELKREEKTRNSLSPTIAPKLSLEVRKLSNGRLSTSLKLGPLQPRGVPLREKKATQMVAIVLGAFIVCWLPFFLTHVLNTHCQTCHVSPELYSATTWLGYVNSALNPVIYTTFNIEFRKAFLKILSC
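Agonist-mode cell screen: cells plated at 1500/well and incubated overnight at 37 °C, then exposed to library compounds for 90 min at 37 °C. Detection reagent was added for 30–60 min at room temperature, and luminescence was read.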
IL-1B inflam inh: inflammasome signaling inhibition, IL-1 beta readout. THP-1 LPS/ATP IL-1B secretion, AlphaLISA, 16 h; active compounds read low. activity change, % at 57.5 µM. 4.7% of 360,000 active. AID 743279; in the data active means activity change below about -50%; inconclusive means mostly about -30% to -49%; further: on the % scale 0 is the no-effect control and ±100 the full control effect
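THP-1 cells pretreated 1 hr with compounds (up to 57.5 uM final), then stimulated with LPS (250 ng/mL final) plus ATP (1.25 mM final); secreted IL-1B measured by AlphaLISA after 16 hr, decreased signal indicating inhibition.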
DRD3 antagonist: blocks the human D3 dopamine receptor; D3R cells, DiscoveRx beta-arrestin luminescence, antagonist mode; active compounds read low; AID 652054; 2.5% of 360,000 active; max response, negative = inhibition, %; in the data active means max response below about -50%; inconclusive means no clear call, values can overlap the other calls; further: on the % scale 0 is the no-effect control and ±100 the full control effect
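Cells expressing the human receptor were seeded at 1500 cells/well, incubated overnight at 37 degrees C in 5% CO2, then exposed to library compounds with dopamine controls for 90 minutes at 37 degrees C before luminescent detection.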
ATXN2 expr inh: inhibitors of ATXN2 expression; HEK-293 ATXN2-luciferase reporter, luminescence, 24 h; Potency, µM (top dose mostly 57 µM), for the others: at the highest dose activity change, negative = inhibition, hits mostly inhibitors; 0.72% of 360,000 active; AID 1745845; further: potency means the concentration at half of the fitted maximal effect; on the % scale 0 is the no-effect control and ±100 the full control effect; nearly all actives have a fitted effect of over 55% in size
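qHTS (up to 57 uM final) was run with 24 h compound exposure of reporter cells at 37 °C. Each well was multiplexed: SteadyGlo luminescence measured ATXN2-luciferase expression after a fluorogenic Gly-Phe-AFC viability readout (25 uM final).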
a7 integrin act: activates integrin-mediated alleviation for muscular dystrophy; alpha7betagal myoblasts, beta-gal FDG fluorescence, 48 h; Potency, µM (doses to about 38.3 µM), inactives show top-dose activation, usual class: activators; 0.064% of 350,000 active; AID 624291;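 further: potency means the concentration at half of the fitted maximal effect; 100% = response of the positive control SU9516; nearly all actives have a fitted effect of over 60% in size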
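alpha7betagal+/- myoblasts (passage 13, 250/well) treated 48 h at 37C with compounds at 1:260 dilution of DMSO stock. Lysed, then beta-galactosidase activity read as FDG fluorescence (ex 480/em 540) after 30 min, with pre-read for autofluorescence.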
The depositor's hits bear a star; i = inactive; ? = inconclusive; nt = not tested or not shown; [ ] = dose if it differs, or a comment. Unless noted, the call rests on the fitted dose curve; in most records, active means well fitted curve in the direction sought with a large enough effect; inconclusive means small, poorly fitted or top-dose-only effect, or another doubt; inactive means no such curve, though single readings can be large; an effect the other way counts as inactive or inconclusive.

SMILES	ATXN viability	DRD3 agonist	IL-1B inflam inh	DRD3 antagonist	ATXN2 expr inh	a7 integrin act
C=CCn1cnc2c(nnn2-c2ccc(C)c(Cl)c2)c1=O	i	-0.5	-19.0	-3.0	4.9%	16.8%
O=C(Nc1ccccc1)C1Cc2c(-c3cccc(F)c3)ccnc2O1 (stereo not drawn)	i	1.4	-62.7*	-1.0	-11.7%	nt
COc1ccc(NC(=S)NNc2ccc([N+](=O)[O-])cc2S(=O)(=O)Nc2ccc(C)cc2C)cc1	?	1.6	-83.5*	18.6	-36.4%	?
CCOc1cc(C(=O)N/N=C/c2ccoc2)cc(OCC)c1OCC	i	-15.6	-3.8	-70.4*	12.9%	29.9%
COc1ccccc1C(=O)NCC(c1cccs1)N1CCc2ccccc21 (stereo not drawn)	i	-14.4	-0.6	-53.0*	4.8%	26.6%
C#CC(C)(CC)NC(=O)c1cnn2c(C(F)F)cc(-c3ccccc3OC)nc12 (stereo not drawn)	i	63.7*	nt	nt	2.7%	nt
COc1cc2c(cc1OC)C(c1ccc(-c3ccccc3Cl)o1)=NCC2	nt	12.7	-92.1*	37.3	35.5µM*	8.7%[7.66 µM]
O=C1Nc2ccc([N+](=O)[O-])cc2OC1CCN1CCOCC1 (stereo not drawn)	?	11.3	-2.5	38.4	5.3%	6.4%
CC(C)(C)CC(C)(C)NC(=S)Nc1ccc(S(=O)(=O)N2CCOCC2)cc1	i	-15.7	-70.6*	16.7	-9.7%	3.4%
COc1cccc(-n2cnc3c(sc4nc(N5CCOCC5)c5c(c43)CCCC5)c2=O)c1	?	-0.6	-54.4*	4.4	nt	4.6%
COC(=O)[C@@H]1CCCN1C(=O)CCc1nnc(CCc2c[nH]c3ccccc23)o1	i	-11.2	-104.8*	-9.1	31.5%	11.6%
CN(CCCC1CCCC1)C(=O)c1cc(COc2ccc(F)cc2F)on1	i	-22.5	-51.3*	-4.5	2.1%	1.3%
Cn1c(SCC(=O)NCc2ccco2)nnc1C1CC1	?	-4.7	11.5	6.8	nt	3.1%
COCCNC(=O)Nc1ccc2nc(-c3cccs3)c(-c3cccs3)nc2c1	i	-1.9	-53.9*	8.5	-5.9%	-4.9%
CCOC(=O)c1c(-c2ccccc2)c2cc(OC)ccc2n1CCCN(C)C	i	-21.4	-50.4*	-72.1*	nt	-61.6%
CC(=O)N1CCN(c2ccc(NC(=O)c3ccc(Cl)c([N+](=O)[O-])c3)cc2)CC1	i	7.7	-52.4*	3.4	6.5%	-12.5%
CCOc1ccc(NC(=O)c2cc(S(=O)(=O)N3CCC(C)CC3)cn2C)cc1	i	-5.5	nt	nt	-2.0%	nt
O=C(Nc1nc(-c2cccs2)cs1)c1ccc(Cl)cc1	i	-6.5	-5.6	-16.4	31.4%	18.2%
Cc1ccc(OCC(=O)Nc2nnc(SCc3cc(=O)c4ccccc4[nH]3)s2)cc1	i	13.8	nt	nt	-12.4%	nt
Nc1nc(Cl)nc2c1ncn2C1CC(O)C(CO)O1 (stereo not drawn)	i	21.9	49.8	1.9	1.78µM*	nt
COc1ccccc1NC(=O)NCC1(N(C)C)CCCCC1	i	-25.1	-10.0	-81.8*	-21.5%	?
O=C1Nc2ccccc2-n2nnnc2C1N1CCCN(Cc2ccc(F)cc2)CC1 (stereo not drawn)	nt	-1.4	49.5	10.4	nt	nt
O=C(NCC(=O)N1CCN(C(c2ccccc2)c2ccccc2)CC1)c1ccccc1F	i	4.8	-52.4*	-1.4	-14.2%	11.9%
COc1ccc(OC)c(CCNC(=O)C(C)n2c(C)c3cnn(-c4ccccc4)c(=O)c3c2C)c1 (stereo not drawn)	i	-14.2	nt	nt	-3.8%	nt
CCNC(=O)N1C(CC(=O)OCC)C(=O)NC2CCCCC21 (stereo not drawn)	i	0.6	3.3	-4.7	-3.4%	9.0%
SMILES	ATXN viability	DRD3 agonist	IL-1B inflam inh	DRD3 antagonist	ATXN2 expr inh	a7 integrin act
COc1ccc(-c2nc(CCl)cs2)cc1OC	nt	-2.0	1.3	-0.3	-16.4%	2.1%
CCN(CC)S(=O)(=O)c1ccc(-c2nnc(SCC(C)=O)o2)cc1	i	-1.6	38.7	-5.5	1.1%	-17.0%
O=C(O)c1cccc(S(=O)(=O)Nc2ccc3[nH]c(=O)[nH]c3c2)c1	i	-10.0	20.3	-24.3	-0.7%	-28.5%
O=C(N/N=C/c1cccn1-c1ccccc1)c1ccncc1	i	2.6	9.7	-18.1	-16.5%	-14.2%
COc1cc2c(cc1OC)C(c1ccc(-c3ccc(Cl)cc3Cl)o1)=NCC2	?	5.3	?	39.8	?	0.0%
CCOC(=O)Cn1nc(C)cc1NC(=O)c1ccncc1	i	-1.0	14.9	20.5	1.5%	11.6%
COc1ccc(O)c(C(=O)c2cnn(-c3ccccn3)c2)c1	i	4.8	-21.1	1.7	40.2%	14.8%
CCOC(=O)C1(Cc2cccc(OC)c2)CCN(Cc2ccccc2OC)CC1	i	-19.9	-4.9	?	-34.6%	4.1%
CCOC(=O)c1ccc(NC(=O)NC2CC3CCC(C2)N3Cc2nnnn2Cc2ccco2)cc1 (stereo not drawn)	i	0.2	-11.7	0.0	-13.1%	16.0%
CN(C)c1ccc(-c2ccnc3c2CC(C)(C(=O)NCc2ccccc2)O3)cc1 (stereo not drawn)	?	-8.2	45.6	-26.9	-20.8%	nt
COc1ccc(Nc2nc(N)c(C(=O)c3ccc(F)cc3)s2)cc1	?	0.2	-22.1	-9.7	nt	-12.3%
CCN1CCN(CC(=O)Nc2nc3ccc(OC)cc3s2)CC1	i	-0.6	39.3	-66.1*	-2.2%	11.6%
Cc1ccc(Cl)cc1NC(=O)CSC(N)=O	i	-0.9	-3.8	-67.9*	4.7%	6.2%
O=C(COc1ccc2c3c(c(=O)oc2c1)CCCC3)NCc1ccccn1	i	-0.7	-50.2*	2.9	-7.7%	?
CCSc1cnn(-c2ccccc2)c(=O)c1SCC	i	3.6	5.9	14.2	-3.2%	-10.3%
O=C(O)/C=C/C(=O)N1CCN(c2cccc(Cl)c2)CC1	i	-17.2	-18.5	-59.8*	-20.8%	27.5%
Cc1ccc(-c2cc(C(=O)Oc3ccc(C#N)cc3)no2)cc1C	i	-16.2	nt	nt	10.5%	nt
COc1ccc(NC(=O)CCN2CCOCC2)c(OC)c1	i	-0.2	6.7	3.3	-9.1%	6.4%
CC1CCN(c2nc3c(c(=O)n(C)c(=O)n3C)n2Cc2ccccc2)CC1	i	-13.9	-61.6*	-26.4	-4.6%	-32.4%
Cc1ccc(NC(=O)CSCc2cnn(-c3ccccc3)c2-n2cccc2)c(Cl)c1	nt	70.3*	nt	nt	nt	nt
O=C(CCN1CCOCC1)c1ccc(Br)cc1	?	-4.8	-91.4*	15.5	?	-50.3%
Nc1nonc1OCCOCCOCCOc1nonc1N	i	-12.8	-2.8	-59.2*	-4.9%	35.3%
